A short description of experiment [1]: antimalarial activity against Dd2 strain (AID 2302;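 active = growth inhibition above 50% at the single 2 µM test dose, taken to imply half-maximal potency below 2 µM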;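 note: 0% = DMSO untreated growth and 100% = chloroquine plus artemisinin killed control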). The conditions noted are these: P. falciparum Dd2 in RBCs, LDH growth readout, 72 h; at 2 µM; active compounds read high.
Experiment [2] is described as follows: human hepatoma cell viability loss – ATP luminescence, cytotoxicity control for P. falciparum antimalarial project, primary screen (AID 2303;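 active = inhibition above 50%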;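 note: 0% = DMSO wells and 100% = digitonin-killed cells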). As to conditions: HepG2 viability, 24-48 h, at 10 µM, active compounds read high.
The target of experiment [3] is L-lactate dehydrogenase (Plasmodium falciparum (isolate CDC / Honduras)) (UniProt Q27743). Put plainly: PfLDH activity inhibition – cell lysate, 3D7 strain, counter-screen for P. falciparum growth inhibition project (AID 2304).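 Note: 0% = vehicle and 100% = reference inhibitor.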 The conditions noted are these: P. falciparum 3D7 crude extract, LDH APAD/NBT absorbance; at 2 µM; active compounds read high.
L-lactate dehydrogenase (Plasmodium falciparum (isolate CDC / Honduras)), sequence (Q27743 whole entry, looked up): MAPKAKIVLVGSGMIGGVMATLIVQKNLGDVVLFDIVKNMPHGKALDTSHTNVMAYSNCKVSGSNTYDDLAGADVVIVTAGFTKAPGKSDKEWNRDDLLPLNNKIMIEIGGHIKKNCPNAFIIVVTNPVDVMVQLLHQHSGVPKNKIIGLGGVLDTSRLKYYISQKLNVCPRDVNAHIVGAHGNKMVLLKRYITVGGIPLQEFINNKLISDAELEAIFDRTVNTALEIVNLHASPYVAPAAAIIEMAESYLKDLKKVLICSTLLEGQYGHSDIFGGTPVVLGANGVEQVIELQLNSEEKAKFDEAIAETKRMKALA
A short description of experiment [4]: inhibition of 3D7 malaria parasite growth – strain 3D7 (AID 2306).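 Note: 0% = DMSO wells and 100% = chloroquine plus artemisinin control wells.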 The conditions noted are these: P. falciparum 3D7 erythrocytic growth, LDH absorbance, 72 h; at 2 µM; active compounds read high.
In experiment [5] the target is Calcium-dependent protein kinase 1 (Plasmodium falciparum (isolate 3D7)) (UniProt P62344). Description: PfCDPK1 kinase inhibitors, biochemical, TCAMS library (AID 1159585; cut-off not given, nearly all actives have IC50 up to about 0.98 µM;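 note: inhibitors leave more ATP so luminescence rises with inhibition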). As to conditions: recombinant PfCDPK1, Kinase-Glo ATP depletion luminescence.
Calcium-dependent protein kinase 1 (Plasmodium falciparum (isolate 3D7)), sequence (P62344 whole entry, looked up): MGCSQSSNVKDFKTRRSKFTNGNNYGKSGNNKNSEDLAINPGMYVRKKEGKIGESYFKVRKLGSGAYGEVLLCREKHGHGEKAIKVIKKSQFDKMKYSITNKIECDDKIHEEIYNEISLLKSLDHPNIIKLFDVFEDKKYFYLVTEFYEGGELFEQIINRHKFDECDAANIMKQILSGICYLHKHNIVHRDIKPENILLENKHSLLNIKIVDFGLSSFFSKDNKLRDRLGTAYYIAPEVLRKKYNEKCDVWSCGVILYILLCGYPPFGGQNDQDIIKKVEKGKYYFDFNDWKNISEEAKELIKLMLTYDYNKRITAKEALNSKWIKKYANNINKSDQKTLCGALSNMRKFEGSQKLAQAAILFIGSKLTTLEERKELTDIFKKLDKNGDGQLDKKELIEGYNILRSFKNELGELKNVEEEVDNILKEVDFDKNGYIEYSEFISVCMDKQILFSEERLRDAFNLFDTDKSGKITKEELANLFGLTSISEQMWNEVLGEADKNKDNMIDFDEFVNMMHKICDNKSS
The target of experiment [6] is Plasmodium falciparum protein kinase 6 (PK6, PF3D7_1337100) (UniProt Q8IDW1). Description: PfPK6 kinase inhibitors, biochemical, TCAMS library (AID 1159586). The conditions noted are these: recombinant PfPK6, Kinase-Glo ATP depletion luminescence.
Plasmodium falciparum protein kinase 6 (PK6, PF3D7_1337100), sequence (Q8IDW1 1-305): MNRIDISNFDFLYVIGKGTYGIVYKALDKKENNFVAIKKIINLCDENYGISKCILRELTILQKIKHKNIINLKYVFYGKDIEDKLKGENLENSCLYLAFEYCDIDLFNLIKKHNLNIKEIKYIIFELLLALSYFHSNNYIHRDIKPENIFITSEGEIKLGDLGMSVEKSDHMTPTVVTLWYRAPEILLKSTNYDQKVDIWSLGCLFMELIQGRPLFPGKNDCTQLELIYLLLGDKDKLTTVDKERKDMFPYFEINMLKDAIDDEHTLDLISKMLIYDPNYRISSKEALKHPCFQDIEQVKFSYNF
For experiment [7], the target named is Protein kinase 7 (PK7), Plasmodium falciparum 3D7 (PF3D7_0213400) (UniProt Q7YTF7). Description: inhibition of Plasmodium PK7 catalytic activity – biochemical, TCAMS antimalarial set, Kinase-Glo luminescence (AID 1159587). The conditions noted are these: recombinant PfPK7, Kinase-Glo ATP depletion luminescence.
Protein kinase 7 (PK7), Plasmodium falciparum 3D7 (PF3D7_0213400), sequence (Q7YTF7 1-343): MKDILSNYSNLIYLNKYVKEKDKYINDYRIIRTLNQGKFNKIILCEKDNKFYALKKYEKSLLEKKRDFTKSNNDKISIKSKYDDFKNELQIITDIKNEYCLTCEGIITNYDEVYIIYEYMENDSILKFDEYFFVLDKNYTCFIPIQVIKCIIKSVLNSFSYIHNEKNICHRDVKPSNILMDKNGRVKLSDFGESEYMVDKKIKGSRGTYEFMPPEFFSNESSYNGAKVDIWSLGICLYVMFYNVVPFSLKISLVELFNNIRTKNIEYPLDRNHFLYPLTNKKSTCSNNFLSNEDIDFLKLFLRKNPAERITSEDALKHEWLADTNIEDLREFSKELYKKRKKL
Experiment [8] deals with Calcium-dependent protein kinase 4 (Plasmodium falciparum (isolate 3D7)) (UniProt Q8IBS5). Description: PfCDPK4 kinase inhibitors, biochemical, TCAMS library (AID 1159588; cut-off not given, nearly all actives have IC50 up to about 0.91 µM). As to conditions: recombinant PfCDPK4, Kinase-Glo ATP depletion luminescence.
Calcium-dependent protein kinase 4 (Plasmodium falciparum (isolate 3D7)), sequence (Q8IBS5 whole entry, looked up): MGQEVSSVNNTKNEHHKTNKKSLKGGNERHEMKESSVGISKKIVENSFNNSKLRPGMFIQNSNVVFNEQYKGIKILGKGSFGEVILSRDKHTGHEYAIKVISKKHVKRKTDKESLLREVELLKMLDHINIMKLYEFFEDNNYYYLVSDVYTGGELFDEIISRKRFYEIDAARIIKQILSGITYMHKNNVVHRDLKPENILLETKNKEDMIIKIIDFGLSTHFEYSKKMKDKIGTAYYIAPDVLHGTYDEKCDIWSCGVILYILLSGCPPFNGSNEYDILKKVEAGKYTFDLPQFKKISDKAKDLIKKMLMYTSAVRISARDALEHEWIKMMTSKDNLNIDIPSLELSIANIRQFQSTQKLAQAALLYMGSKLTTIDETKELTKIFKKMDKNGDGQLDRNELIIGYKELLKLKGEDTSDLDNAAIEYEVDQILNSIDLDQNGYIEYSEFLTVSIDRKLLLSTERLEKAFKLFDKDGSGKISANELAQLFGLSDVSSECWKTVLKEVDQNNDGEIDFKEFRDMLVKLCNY

Molecules are shown by their SMILES. Values without a mark were called inactive. For part of these data: Potency and affinity values are given separately. Calls of active or inactive are those of the source. Unless noted, the rule behind the calls is not given here.

As to `COc1ccccc1CCCN1C(=O)C(c2ccccc2)(c2ccccc2)N=C1N`, the growth inhibition in experiment [1] and in experiment [4] was 99% (active) each time. The inhibition was 49% in experiment [2] and -3% in experiment [3]. Further, the outcome in experiment [5], in experiment [6], in experiment [7] and in experiment [8] was inactive.
For `Cc1cc(I)ccc1Nc1nc2nonc2nc1Nc1ccc(I)cc1C`, the figures for the growth inhibition in experiment [1] and in experiment [4] were 96% (active) and 100% (active), respectively. Further, the inhibition in experiment [2] is 78% (active); in experiment [3], -2%. Also, the outcome in experiment [5], in experiment [6], in experiment [7] and in experiment [8] was inactive.
On to `N#CC(c1ccc(Cl)cc1)c1ccc2c(C(F)(F)F)cc(C(F)(F)F)nc2n1` (stereo not drawn), for which the figures for the growth inhibition in experiment [1] and in experiment [4] were 54% (active) and 97% (active), respectively. In addition, the inhibition in experiment [2] was 68% (active); in experiment [3] it was 1%. For the same molecule, the outcome in experiment [5], in experiment [6], in experiment [7] and in experiment [8] was inactive.
For the molecule `COc1ccccc1OCCN(CC(O)COc1cccc2[nH]c3ccccc3c12)CC(O)COc1cccc2[nH]c3ccccc3c12` (stereo not drawn), the figures for the growth inhibition in experiment [1] and in experiment [4] were 96% (active) and 97% (active), respectively. The inhibition in experiment [2] is 16%; in experiment [3] it was -8%. Also, the result in experiment [5], in experiment [6], in experiment [7] and in experiment [8] was inactive.
For the molecule `CCC[C@@H]1CCN[C@H]([C@H](O)c2ccnc3ccc(OC)cc23)C1`, the growth inhibition was 69% (active) in experiment [1] and 99% (active) in experiment [4]. Moreover, the inhibition in experiment [2] is -3%; in experiment [3], -1%. Also, the outcome in experiment [5], in experiment [6], in experiment [7] and in experiment [8] was inactive.
In the case of `O=C(CC1CCCCC1)NCC(NCCCNc1cc(=O)c2ccccc2[nH]1)c1cc(Br)cc(Br)c1` (stereo not drawn), the growth inhibition was 52% (active) in experiment [1] and 95% (active) in experiment [4]. For the same molecule, the inhibition in experiment [2] is 8%; in experiment [3], 0%. Moreover, the result in experiment [5], in experiment [6], in experiment [7] and in experiment [8] was inactive.
In the case of `Oc1c(CN2CCCC(C(F)(F)F)C2)cc(Cl)c2ccccc12` (stereo not drawn), the growth inhibition in experiment [1] is 53% (active); in experiment [4] it was 94% (active). Besides, the inhibition in experiment [2] was 23%; in experiment [3], 4%. The result in experiment [5], in experiment [6], in experiment [7] and in experiment [8] was inactive.
With `CCOC(=O)CNC(=O)c1cc(=O)c2ccccc2o1`, the growth inhibition in experiment [1] was -4%; in experiment [4], 99% (active). For the same molecule, the values for the inhibition in experiment [2] and in experiment [3] were 22% and -4%, respectively. Moreover, the result in experiment [5], in experiment [6], in experiment [7] and in experiment [8] was inactive.
Regarding `COC(=O)C(NC(=O)NC1CCN(c2ccnc(Nc3ccc(F)cc3)n2)C1)c1ccccc1` (stereo not drawn), the results for the growth inhibition in experiment [1] and in experiment [4] were 8% and 87% (active), respectively. In addition, the inhibition in experiment [2] was 11%; in experiment [3] it was -2%. Also, the outcome in experiment [5], in experiment [6], in experiment [7] and in experiment [8] was inactive.
For `CC1CN(c2cc(=O)n(Cc3cccc(NC(=O)Nc4ccc(-c5ccccc5)cc4)c3)cn2)CC(C)N1` (stereo not drawn), the growth inhibition in experiment [1] is 63% (active); in experiment [4], 101% (active). The inhibition was 2% in experiment [2] and -2% in experiment [3]. Further, the outcome in experiment [5], in experiment [6], in experiment [7] and in experiment [8] was inactive.
With `Cc1cc(NC(=O)NCCN2CCC(NC(=O)c3ccc(Cl)cc3)CC2)c2ccccc2n1`, the growth inhibition was 54% (active) in experiment [1] and 90% (active) in experiment [4]. For the same molecule, the inhibition in experiment [2] is -4%; in experiment [3], -2%. Also, the result in experiment [5], in experiment [6], in experiment [7] and in experiment [8] was inactive.
As for `Cc1ccc(NC(C)C(=O)Nc2ccc(C#N)cc2)cc1S(=O)(=O)N1CCCCC1` (stereo not drawn), the growth inhibition in experiment [1] and in experiment [4] was 92% (active) throughout. Besides, the inhibition in experiment [2] is 11%; in experiment [3], 1%. In addition, the outcome in experiment [5], in experiment [6], in experiment [7] and in experiment [8] was inactive.
As for `Cc1cnc2cc3c(cc2c1N1CCN(C)CC1)NCC3`, the growth inhibition in experiment [1] is 69% (active); in experiment [4] it was 102% (active). Also, the results for the inhibition in experiment [2] and in experiment [3] were 12% and 3%, respectively. Further, the outcome in experiment [5], in experiment [6], in experiment [7] and in experiment [8] was inactive.
Regarding `Clc1ccc(-c2ccc(C=NNc3nc(Nc4ccccc4)nc(Nc4ccccc4)n3)o2)cc1Cl`, the growth inhibition in experiment [1] was 75% (active); in experiment [4], 97% (active). The results for the inhibition in experiment [2] and in experiment [3] were 1% and -1%, respectively. The outcome in experiment [5], in experiment [6], in experiment [7] and in experiment [8] was inactive.
Regarding `CC(C)Sc1nc(-c2ccccc2)nc2c1COC(C)(C)C2`, the growth inhibition in experiment [1] was 41%; in experiment [4], 98% (active). Besides, the inhibition in experiment [2] was 2%; in experiment [3] it was -4%. Also, the result in experiment [5], in experiment [6], in experiment [7] and in experiment [8] was inactive.
With `CC(Cc1ccc(OCc2ccccc2)cc1)Nc1nc2ccccc2c(=O)[nH]1` (stereo not drawn), the growth inhibition in experiment [1] is 96% (active); in experiment [4], 98% (active). The figures for the inhibition in experiment [2] and in experiment [3] were 2% and -1%, respectively. Also, the result in experiment [5], in experiment [6], in experiment [7] and in experiment [8] was inactive.
With `COc1ccc(C)c(Nc2ccnc(Nc3cccc(-c4nc5ccccc5[nH]4)c3)n2)c1`, the growth inhibition is 35% in experiment [1] and 98% (active) in experiment [4]. In addition, the inhibition in experiment [2] was 27%; in experiment [3], -1%. Besides, the result in experiment [5], in experiment [6], in experiment [7] and in experiment [8] was inactive.
`CCNc1cc(C(=O)N[C@@H](Cc2ccccc2)[C@H](O)CNC2CCCCC2)cc(N2CCCCS2(=O)=O)c1`: the growth inhibition was 98% (active) in experiment [1] and 99% (active) in experiment [4]. In addition, the results for the inhibition in experiment [2] and in experiment [3] were 11% and -4%, respectively. Besides, the outcome in experiment [5], in experiment [6], in experiment [7] and in experiment [8] was inactive.
As to `CCCCN=C(N)c1ccc(OCCCCCOc2ccc(C(N)=NCCCC)cc2)cc1`, the growth inhibition in experiment [1] and in experiment [4] was 99% (active) throughout. The inhibition was 19% in experiment [2] and -4% in experiment [3]. For the same molecule, the result in experiment [5], in experiment [6], in experiment [7] and in experiment [8] was inactive.
For the molecule `O=C(NCCc1ccc(Cl)c(Cl)c1)C1CCCN(C(=O)c2ccc(O)c(-c3ccc(Cl)c(Cl)c3)c2)C1` (stereo not drawn), the growth inhibition in experiment [1] is 65% (active); in experiment [4], 96% (active). Moreover, the inhibition in experiment [2] is -9%; in experiment [3] it was -3%. Further, the result in experiment [5], in experiment [6], in experiment [7] and in experiment [8] was inactive.
In the case of `Oc1ccc(Nc2ccnc3cc(Cl)ccc23)cc1`, the values for the growth inhibition in experiment [1] and in experiment [4] were 97% (active) and 100% (active), respectively. Also, the inhibition in experiment [2] and in experiment [3] was 0% throughout. Moreover, the result in experiment [5], in experiment [6], in experiment [7] and in experiment [8] was inactive.
